The structures appear in SMILES notation. “And” between values parts separate entries of the source, which are not always exact repeats. Equal values may be shown once. Results filed as inconclusive are left out. Unmarked numbers belong to inactive results. The source made the active and inactive calls. The call rests on the fitted dose curve; in most records, active means well fitted inhibition curve with a large enough effect in the repeat runs; inconclusive means weak or mixed curves; inactive means no such curve, though single readings can be large or run the other way.
Further: nearly all actives have a fitted effect of over 50% in size.
On the % scale 0 is the no-effect control and ±100 the full control effect; potency means the concentration at half of the fitted maximal effect.

Sequence of Cytochrome P450 1A2 (Homo sapiens) (P05177 whole entry, looked up): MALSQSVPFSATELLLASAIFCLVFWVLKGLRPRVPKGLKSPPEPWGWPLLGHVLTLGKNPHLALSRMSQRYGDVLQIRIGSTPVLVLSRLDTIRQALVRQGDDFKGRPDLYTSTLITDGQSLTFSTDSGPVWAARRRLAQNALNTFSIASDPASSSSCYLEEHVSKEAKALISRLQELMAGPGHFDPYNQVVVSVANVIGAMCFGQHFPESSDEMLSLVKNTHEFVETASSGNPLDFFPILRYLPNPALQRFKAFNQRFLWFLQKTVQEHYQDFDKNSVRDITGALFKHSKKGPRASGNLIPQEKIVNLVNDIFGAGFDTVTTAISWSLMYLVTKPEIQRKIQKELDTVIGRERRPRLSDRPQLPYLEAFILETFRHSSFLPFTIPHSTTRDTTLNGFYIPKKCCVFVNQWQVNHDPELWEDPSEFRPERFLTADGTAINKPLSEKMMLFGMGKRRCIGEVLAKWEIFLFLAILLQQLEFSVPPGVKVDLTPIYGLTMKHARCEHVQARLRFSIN
Sequence of Cytochrome P450 2C9 (Homo sapiens) (P11712 whole entry, looked up): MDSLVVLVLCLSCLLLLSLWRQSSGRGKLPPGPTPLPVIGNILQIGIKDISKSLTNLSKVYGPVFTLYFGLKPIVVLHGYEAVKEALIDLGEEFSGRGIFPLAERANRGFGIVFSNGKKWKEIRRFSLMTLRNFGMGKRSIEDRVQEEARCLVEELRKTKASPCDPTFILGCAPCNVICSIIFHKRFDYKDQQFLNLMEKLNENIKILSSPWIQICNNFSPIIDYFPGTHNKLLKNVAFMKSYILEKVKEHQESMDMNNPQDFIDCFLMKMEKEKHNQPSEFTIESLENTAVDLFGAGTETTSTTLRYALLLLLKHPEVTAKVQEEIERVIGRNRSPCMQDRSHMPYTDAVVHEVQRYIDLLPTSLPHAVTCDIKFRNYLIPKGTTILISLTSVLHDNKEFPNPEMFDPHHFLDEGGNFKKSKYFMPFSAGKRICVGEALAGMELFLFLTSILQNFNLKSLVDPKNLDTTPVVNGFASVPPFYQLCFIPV

In the first test the target is Cytochrome P450 2C9 (Homo sapiens) (UniProt P11712). The test is described as follows: Cytochrome P450 Family 2 Subfamily C Member 9 (CYP2C9) small molecule antagonists: luciferase reporter qHTS assay (AID 1671198). The following applies: P450-Glo CYP2C9 enzyme assay, luciferin luminescence; series mostly up to 115 µM; activity change, negative = inhibition: at the top concentration. In a few lines:
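P450-Glo proluciferin substrate with CYP2C9 enzyme; 10 min RT preincubation, then NADPH regeneration 1 h at 37C; luciferin detection reagent 20 min RT, luminescence in relative luminescence units.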
`CNS(=O)(=O)Cc1ccc2[nH]cc(CCN(C)C)c2c1`: the “activity change, negative = inhibition” value is -0.492% [at 53 µM].

As for `O=c1[nH]cnc2ccccc12`, the “activity change, negative = inhibition” value is -24.8%.

Regarding `Cn1sccc1=O`, the Potency is 31.7 µM (active) and 35.6 µM (active).

On to `CC(Cc1cccc(C(F)(F)F)c1)NCCOC(=O)c1ccccc1` (centres undefined), for which the Potency was 27.5 µM (active).

`CCN(CC)CCOC(=O)C1(c2ccccc2)CCCC1`: the “activity change, negative = inhibition” value is 19.4% [at 53 µM].

For `Cc1cc(C)c(S(=O)(=O)O)cc1N=Nc1cc(S(=O)(=O)O)c2ccccc2c1O`, the Potency was 63.3 µM (active).

`CC(=O)/C=C/C1C(C)=CCCC1(C)C` (centres undefined): the “activity change, negative = inhibition” value is -15.9%.

In the case of `CCOC(=S)SSC(=S)OCC`, the Potency was 17.8 µM (active).

The target in the next test is Cytochrome P450 1A2 (Homo sapiens) (UniProt P05177). The test is described as follows: Cytochrome P450 Family 1 Subfamily A Member 2 (CYP1A2) small molecule antagonists: luciferase reporter qHTS assay (AID 1671199). As to conditions: P450-Glo CYP1A2 enzyme, luciferin luminescence, 1 h; series mostly up to 115 µM; activity change, negative = inhibition: at the top concentration. The gist of the method:
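Read-out is luminescence from luciferin detection reagent (20 min) proportional to CYP1A2 activity; compounds in DMSO preincubated 10 min with enzyme and proluciferin substrate, then NADPH regeneration solution, 1 h, room temperature.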
With `CCCCOc1ccc(CC(=O)NO)cc1`, the Potency is 15.5 µM (active).

Regarding `c1ccc(-c2nc[nH]c2-c2ccccc2)cc1`, the Potency was 8.12 µM (active).

Regarding `Oc1ccc(O)c2c(O)cccc12`, the Potency is 39.6 µM (active).

Take `CN(C(=O)CCCOc1ccc2[nH]c(=O)ccc2c1)C1CCCCC1`: the “activity change, negative = inhibition” value is 1.03% [at 53 µM].

On to `CCc1nn(C2CCCCC2)c2cc(C3(C#N)CCC(C(=O)O)CC3)ccc12` (centres undefined), for which the “activity change, negative = inhibition” value is -9.13%.

Turning to `CC(=O)OC/C=C/c1ccccc1`, the Potency is 31.7 µM (active).

With `CNS(=O)(=O)Cc1ccc2[nH]cc(CCN(C)C)c2c1`, the “activity change, negative = inhibition” value was 0.128% [at 53 µM].

Turning to `C[C@H](CCC(=O)O)[C@H]1CC[C@H]2[C@@H]3[C@H](O)C[C@@H]4C[C@H](O)CC[C@]4(C)[C@H]3CC[C@]12C`, the Potency is 31.8 µM (active).

Regarding `CN(C)CCCNCCCN`, the Potency is 35.4 µM (active).

As to `CC(C)CCCCCCOC(=O)c1ccc(C(=O)OCCCCCCC(C)C)c(C(=O)OCCCCCCC(C)C)c1`, the “activity change, negative = inhibition” value is -21.6%.

With `Cn1sccc1=O`, the Potency is 35.6 µM (active) and 31.7 µM (active).

Values taken from PubChem BioAssay (Tox21).
